For 88 compounds, inhibition results are on record in PubChem BioAssay AID602399 (Sanford-Burnham Center for Chemical Genomics, 2012).

Values joined by “and” are separate entries in the source; they are usually repeats but may differ in a detail not shown here. Equal entries are not always repeated. The campaign covered roughly 360,000 compounds. About 2,800 (0.78%) were called active. Rule as the data show it: active = inhibition above about 26%; inactive = the rest. Many of the other results were omitted from the sample, so actives are more common in it than they were. A structure can be active in one record and inactive in another.

The subject of the experiment is Nicotinate-nucleotide adenylyltransferase NadD (Staphylococcus aureus N315). Put plainly: inhibitors of S. aureus NadD, primary screen, biochemical, colorimetric, uHTS (AID 602399). As to conditions: purified NadD enzyme, colorimetric absorbance read-out; at 20 µM; stronger effect = higher value.
In general, inhibition refers to the relative decrease from the control value, in per cent. Consider `Cc1ccc(C(=O)Oc2coc(CSc3nnc(NC(=O)c4cccs4)s3)cc2=O)cc1C`, for which the inhibition is 58.4% (active).
Regarding `O=C(c1ccccc1)N1CCN(C(=O)c2cc3nc(-c4ccccc4)cc(C(F)(F)F)n3n2)CC1`, the inhibition was 2.29% (inactive).
For the compound `COC(=O)c1ccc(/C=N/OCC(=O)Nc2cc(F)ccc2F)cc1`, the inhibition is -3.44% (inactive).
For `CCCCC(=O)Nc1nc(C)c(-c2csc(Nc3ccc(Cl)cc3)n2)s1` the value was 20.5% (inactive); for `CCOc1ccc(-c2n[nH]c(=S)n2/N=C/c2cc3c(cc2[N+](=O)[O-])OCO3)cc1`, 33.3% (active).
Turning to `CN1CC(=O)N=C1N`, the inhibition was -3.38% (inactive) and -0.141% (inactive).
On to `Cc1ccc(C(=O)COC(=O)CCN2C(=O)C3C4CCC(C4)C3C2=O)cc1C` (stereo not drawn), for which the inhibition is 4.2% (inactive).
`CCCCNC(=O)C[C@@H]1C[C@@]2(C(=O)OCC)CCC=C2N(Cc2cccc3ccccc23)C1=O`: the inhibition is -3.88% (inactive).
Take `COCCNC(=O)C(OC(=O)c1cccs1)c1ccc(F)cc1` (stereo not drawn): the inhibition is 2.74% (inactive).
The figure for `COc1cccc(-n2c(=S)sc3c(=O)n(-c4ccccc4OC)c(SCC4OCCO4)nc32)c1` is -4.72% (inactive).
As for `CCOC(=O)N1CCC(N2Cc3cccc(C(=O)Nc4c(C)cccc4CC)c3C2=O)CC1`, the inhibition was 8.26% (inactive).
The figure for `COc1ccc(-c2nc3cnccn3c2NC2CCCCC2)cc1-c1cccc(Cl)c1` is 33.8% (active) and 14.3% (inactive); for `COc1ccc(-c2nc3cc(C)ccn3c2NC2CCCCC2)cc1SC1CCCCC1` it is 17% (inactive) and 21% (inactive).
For the compound `O=C(C[C@H]1C/C=C\C[C@@H](NC(=O)OCC2c3ccccc3-c3ccccc32)C(=O)O[C@@H](c2ccccc2)CNC1=O)N[C@H](CO)Cc1ccccc1`, the inhibition is 10.3% (inactive).
For `Nc1ccc(Cl)c(S(=O)(=O)Nc2ccccc2Cl)c1`, the inhibition is 6.19% (inactive).
The figure for `CC(=O)Nc1ccc(Nc2cc(C)nc(Nc3ccc(NC(C)=O)cc3)n2)cc1` is 32.4% (active); for `Cc1ccc(C)c(OCCC(=O)OCC(=O)c2ccc3c(c2)NC(=O)CO3)c1` it is -5.39% (inactive); for `CCN(CC)S(=O)(=O)c1cccc(-c2n[nH]c(=S)n2/N=C/c2ccc(C(=O)OC)cc2)c1` it is 24.3% (inactive).
With `CC(C)Oc1c(Br)cc(Br)cc1/C=N/NC(N)=S`, the inhibition is 6.4% (inactive).
With `Nc1nc2c(ncn2[C@@H]2O[C@H](CNS(=O)(=O)N3CCc4ccccc4C3)[C@@H](O)[C@H]2O)c(=O)[nH]1`, the inhibition is 1.88% (inactive).
Regarding `CCCCCN(C(=O)CCC(=O)OCC(=O)NCc1ccc(OC)cc1)c1c(N)n(CCCC)c(=O)[nH]c1=O`, the inhibition was -7.19% (inactive).
Take `CCCNC(=O)c1cnc(-c2ccccc2)nc1-c1ccccc1`: the inhibition is -3.59% (inactive).
The figure for `CC1CN(S(=O)(=O)c2ccc(C(=O)NN3CCN(C)CC3)cc2)CC(C)O1` (stereo not drawn) is -3.52% (inactive); for `COc1ccc(C2CC(c3ccccc3)=NN2C(=O)CSc2nccc(=O)[nH]2)cc1` (stereo not drawn) it is 9.94% (inactive); for `O=C(Nc1ccc(NC(=O)c2cccs2)cc1)c1ccc2ccccc2c1` it is 34.4% (active).
The figure for `COCCCn1c(=O)/c(=C/c2ccccc2OC(C)C)s/c1=C(\C#N)C(=O)Nc1ccc(C(=O)O)cc1` is 32% (active); for `Cc1noc(C)c1S(=O)(=O)N(C)C[C@H]1Oc2ccc(NC(=O)C3CCCCC3)cc2C(=O)N([C@H](C)CO)C[C@@H]1C` it is -4.63% (inactive); for `C/C=C(/C)C(=O)OC1Cc2c(ccc3ccc(=O)oc23)OC1(C)C` (stereo not drawn) it is -4.64% (inactive).
For `Cc1ccc(S(=O)(=O)NC(=O)COc2ccccc2C)cc1` the value was -3.06% (inactive); for `Cc1ccc(Cc2cnc(NC(=O)/C(C#N)=C/c3ccc(-c4cccc([N+](=O)[O-])c4)o3)s2)cc1`, 51.2% (active); for `Cc1ccc(S(=O)(=O)N2CCN(C(=O)COC(=O)/C=C/c3cccc(Cl)c3)CC2)c(C)c1`, -1.3% (inactive).
For the compound `CCCc1cc(=S)n2c([nH]c3ccccc32)c1C#N`, the inhibition was 11.9% (inactive).
As to `O=C(COC(=O)CCCNC(=O)c1ccc(Cl)cc1)Nc1cc(Cl)ccc1Cl`, the inhibition is -4.1% (inactive).
The figure for `Nc1ccc2nc3c(=O)[nH]c(=S)[nH]c3nc2c1` is 70.1% (active).
For `Cc1cc(C)c(OCC(=O)N(Cc2cccs2)C2CCS(=O)(=O)C2)c(C)c1` (stereo not drawn), the inhibition is -1.96% (inactive).
The figure for `O=C(Nc1ccc(N2CCN(C(=O)c3cccs3)CC2)cc1)c1cccnc1Cl` is 4.87% (inactive).
Regarding `COc1cc(C)c(C(C)C)cc1S(=O)(=O)n1ccnc1`, the inhibition was -1.45% (inactive).
For `C[C@H](NC(=O)CC[C@H]1O[C@@H](n2ccc(=O)[nH]c2=O)[C@H](O)[C@@H]1O)c1cccc2ccccc12`, the inhibition was -3.28% (inactive).
For `COC(=O)CSc1nc2c(c(C3CC=CCC3)c1C#N)CCC2` (stereo not drawn) the value was -1.38% (inactive); for `N#Cc1cc([N+](=O)[O-])ccc1Oc1cccc(/C=N/NC(=O)c2ccc(Cl)cc2)c1`, 19.4% (inactive); for `Cc1ccc(C(=O)N2CCCC(c3ccccc3)=N2)cc1`, -4.43% (inactive).
For `COC(=O)c1cc(Oc2ccc(S(=O)(=O)N3CCOCC3)cc2[N+](=O)[O-])cc(C(=O)OC)c1` the value was 1.67% (inactive).
The figure for `COc1ccccc1OCCOc1ccc(/C=C2\C(=N)N3N=C(C)SC3=NC2=O)cc1` is 29% (active); for `COc1cccc(C(=O)NC(=O)Nc2nc(C)cc(C(F)(F)F)n2)c1` it is 1.69% (inactive); for `COC(=O)[C@@]1(Cc2ccc(F)cc2)[C@H]2c3cc(C(=O)N4CCCC4)n(Cc4ccc(OC(F)(F)F)cc4)c3C[C@H]2CN1C(=O)c1ccccc1` it is 13.9% (inactive).
Consider `O=C(NCc1ccccc1Cl)c1ccc2c(=O)n(CC3CCCO3)c(=S)[nH]c2c1` (stereo not drawn), for which the inhibition is -3.54% (inactive).
As to `Cn1c(CCN2CCCCCC2)nc2cc(NC(=O)Nc3ccccc3)ccc21`, the inhibition was 31.5% (active).
As for `COc1cc(-c2nnc(Cn3cc(C(F)(F)F)ccc3=O)o2)cc(OC)c1OC`, the inhibition is -3.86% (inactive).
For `COc1ccc(C(=O)NNc2cc(C)nc(NNC(=O)c3ccc(OC)cc3)n2)cc1`, the inhibition is 3.2% (inactive).
Consider `CSc1nc(-c2ccco2)nn1C(=O)c1ccccc1Cl`, for which the inhibition was -4.61% (inactive).
For the compound `CNC(=O)c1ccsc1NC(=O)c1ccc(S(=O)(=O)N2CCc3ccccc32)cc1`, the inhibition is 11.7% (inactive).
Regarding `CCC(C)N(C(=O)COC(=O)C1C(C(=O)OC)=C(C)NC(C)=C1C(=O)OC)C1CCS(=O)(=O)C1` (stereo not drawn), the inhibition is 1.18% (inactive).
For `COc1ccc(S(=O)(=O)N2CCOC2CNC(=O)C(=O)NCc2ccncc2)cc1OC` (stereo not drawn) the value was -7.02% (inactive); for `C/C(CC(C)C)=N\Oc1nc(C)cc(C)n1`, -5.32% (inactive).
For `COC(=O)CCCC1=CC2=CC(=O)C(C)(OC(=O)c3cccs3)C(=O)C2=CN1c1cccc(C#N)c1` (stereo not drawn) the value was 10.8% (inactive); for `CCOc1ccc(CCN2C(=O)C(=O)N([C@@H](CC(C)C)CN3CCC[C@H]3CN3C(=O)C(=O)NC[C@@H]3Cc3ccccc3)C[C@@H]2CC(C)C)cc1`, 28.4% (inactive).
The figure for `COc1ccc(-c2nc3cnccn3c2NC(C)(C)CC(C)(C)C)cc1O` is -3.5% (inactive); for `Cc1ccc(-c2nc(-c3cccnc3)sc2CC(=O)Nc2ccc(C)c(Cl)c2)cc1` it is 30.9% (active).
Consider `CCOc1ccc(CCN2C(=S)N([C@@H](CC(C)C)CN3CCC[C@@H]3CN3C(=S)NC[C@@H]3Cc3ccc(O)cc3)C[C@@H]2CC(C)C)cc1`, for which the inhibition was 26.6% (inactive).
Turning to `CSc1nnc2c(n1)OC(c1ccsc1)N(C(C)=O)c1ccccc1-2` (stereo not drawn), the inhibition is -0.91% (inactive).
For `CC(=O)N1CCc2ccc(N)cc21` the value was -3.06% (inactive).
The figure for `COC(C(=O)Nc1ccc(S(=O)(=O)Nc2ccc(C)c(C)c2)cc1)c1ccccc1` (stereo not drawn) is -2.66% (inactive); for `CN(CCC1CCOCC1)Cc1cn[nH]c1-c1ccc(-c2ccccc2)cc1` it is -6.91% (inactive); for `O=C(CSc1nc(Nc2ccccc2)nc(N2CCOCC2)n1)Nc1cc(Cl)ccc1O` it is 37.7% (active).
The figure for `Cc1ccc(C2=NN(C(=O)CSc3nc(N)cc(N)n3)C(c3ccco3)C2)cc1` (stereo not drawn) is 4.52% (inactive).
For the compound `Cc1cccn2c(=O)c3cc(C#N)c(=NC(=O)c4cccnc4)n(CC4CCCO4)c3nc12` (stereo not drawn), the inhibition is 0.191% (inactive).
The figure for `COc1ccccc1N1CCN(c2nc(C)cc(=O)[nH]2)CC1` is 0.434% (inactive).
The figure for `COc1ccccc1C(=O)N/C(=C/c1ccco1)C(=O)Nc1ccc(C(=O)O)cc1` is 1.58% (inactive).
As to `CC(Oc1cccc(Cl)c1)C(=O)NC1CC(C)(C)NC(C)(C)C1` (stereo not drawn), the inhibition is -1.75% (inactive).
On to `CCOc1ccc(C(=O)Nc2cccc(SC)c2)cc1`, for which the inhibition is -7.85% (inactive).
`CCCCc1ccc(S(=O)(=O)NC(=O)C2(C)CCN2C(=O)c2c(C)noc2C)cc1` (stereo not drawn): the inhibition is -0.915% (inactive).
Consider `CCOc1cc(/C=C2/N=C(c3ccc(C(C)(C)C)cc3)OC2=O)cc(Cl)c1OS(C)(=O)=O`, for which the inhibition was 71.7% (active).
For `COC(=O)[C@@]1(Cc2ccc(OC)cc2)[C@H]2c3cc(C(=O)N4CCCC4)n(Cc4ccc(OC(F)(F)F)cc4)c3C[C@H]2CN1C(=O)c1ccccc1` the value was 15.7% (inactive); for `COc1ccc([N+](=O)[O-])cc1NC(=O)CC1SC(=Nc2cccc(C)c2C)N(/N=C(\C)c2ccc(C)cc2)C1=O` (stereo not drawn), 26.7% (active); for `COc1cc(C(F)(F)F)c(C(=O)N(C)c2ccc(Cl)cc2)cn1`, -3.26% (inactive).
On to `O=C(O)CN(Cc1ccco1)S(=O)(=O)c1ccc(F)cc1`, for which the inhibition was -0.327% (inactive).
For `Cc1cc(C)n2nc(C(=O)Nc3cccc(S(=O)(=O)N4CCOCC4)c3)nc2n1`, the inhibition is -1.81% (inactive).
For `C#Cc1cc(N2CCN(C(=O)c3ccoc3)CC2)n2nc(-c3cccc(Cl)c3)cc2n1` the value was 35.4% (active).
Turning to `CCCCNS(=O)(=O)c1ccc(S(=O)(=O)n2cnc3ccccc32)cc1`, the inhibition is 0.725% (inactive).
`CCn1c(=N)c(S(=O)(=O)c2ccc(F)cc2)cc2c(=O)n3ccccc3nc21`: the inhibition was 7.46% (inactive).
The figure for `COc1ccc(Cc2nnc(SCC(=O)N(c3ccccc3)C(C)C)n(N)c2=O)cc1` is -0.371% (inactive).
Regarding `Cc1c(C#N)c(NC(=O)c2ccccc2)n(Cc2ccccc2)c1C`, the inhibition was -5.49% (inactive).
For `Cc1cc(C)c(S(=O)(=O)NN=C2c3ccccc3[C@H]3Cc4csc[n+]4[C@@H]23)c(C)c1` the value was 44% (active); for `NC(=O)NC(=O)CSc1nc2cc([N+](=O)[O-])ccc2n1-c1cccc(C(F)(F)F)c1`, 17.8% (inactive).
The figure for `COc1ccc(NS(=O)(=O)c2cc(NC(=O)COc3ccccc3F)ccc2OC)cc1` is -11.4% (inactive).
The figure for `Cc1ccc(-n2c(C)cc(/C=N/Nc3ccc([N+](=O)[O-])cn3)c2C)c(C)c1` is 44.4% (active).
Consider `CC12CN(Cc3ccccc3)CC(C)(CN(Cc3ccccc3)C1)C2=NO`, for which the inhibition is -2.69% (inactive).
For `CN(Cc1nc2ccc(F)cc2[nH]1)Cc1nc(CC2CC2)no1` the value was -3.27% (inactive).
